In the library only some 0.82% were active in any assay of this set; here they are far more common.
RTF Ca sens act: cardiac RTF calcium sensitization. activation, % at 7.2 µM. IANBD-labeled TnC RTF fluorescence at EC20 calcium; 0% EC20 calcium, 100% full calcium. P19429+P45379. actives 0.24% (n = 340,000);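 active = activation above the mean over all tested compounds plus 3 SD, cut at about 30% in these data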;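 also: rise in fluorescence read as greater calcium sensitivity of cardiac thin filaments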
RTF Ca sens inh: cardiac RTF calcium desensitization; IANBD-labeled cardiac RTF, Ca2+ fluorescence; inhibition, % at 7.15 µM; actives 0.12% (n = 340,000); AID 493244;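 active = inhibition above the mean inhibition of all tested compounds plus 3 SD, cut at about 17% in these data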;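 also: assay run at fixed EC70 calcium of 1.6 mM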
eLon inh: inhibitors of E. coli Lon protease. purified E. coli Lon protease, fluorescence polarization. inhibition, % at 7.94 µM. actives 0.42% (n = 360,000); in the data active = inhibition above about 13%, passing the limit was not always enough;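 also: 0% = enzyme with probe and DMSO and 100% = no enzyme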
Keap1-Nrf2 PPI: disrupts human Keap1 binding to Nrf2 peptide; actives 0.15% (n = 340,000); inhibition, % at 9.4 µM; Q14145; Keap1 Kelch-Nrf2 peptide fluorescence polarization, 1536-well; AID 504523; in the data active = inhibition above about 12%;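 also: human Keap1 Kelch domain with fluorescein labeled Nrf2 9mer peptide probe; 0% = neutral control wells and 100% = peptide positive control; higher means more block of Keap1 binding to Nrf2 peptide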
Target sequence (Q14145 whole entry, looked up, the tested form may be a part): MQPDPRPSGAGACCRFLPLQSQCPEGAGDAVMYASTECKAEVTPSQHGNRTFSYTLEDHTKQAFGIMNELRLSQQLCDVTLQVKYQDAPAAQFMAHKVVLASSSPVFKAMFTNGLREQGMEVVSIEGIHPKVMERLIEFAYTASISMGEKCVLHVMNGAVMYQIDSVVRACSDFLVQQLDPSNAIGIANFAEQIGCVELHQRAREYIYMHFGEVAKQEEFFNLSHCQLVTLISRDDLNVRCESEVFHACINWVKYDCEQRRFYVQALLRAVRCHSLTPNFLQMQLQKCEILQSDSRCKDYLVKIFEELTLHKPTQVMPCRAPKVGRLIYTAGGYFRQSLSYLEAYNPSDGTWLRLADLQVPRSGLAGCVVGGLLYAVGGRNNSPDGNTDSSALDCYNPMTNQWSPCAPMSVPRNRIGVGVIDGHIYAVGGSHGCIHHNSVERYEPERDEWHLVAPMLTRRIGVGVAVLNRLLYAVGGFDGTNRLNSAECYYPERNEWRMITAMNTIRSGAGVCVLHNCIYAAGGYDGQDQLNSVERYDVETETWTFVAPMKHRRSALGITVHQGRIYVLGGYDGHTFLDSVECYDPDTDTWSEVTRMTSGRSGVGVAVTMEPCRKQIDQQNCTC
C-LANA FP: inhibitors of KSHV LANA C-terminal domain DNA binding | MBP-C-LANA/FAM-LBS DNA binding, fluorescence polarization | inhibition, % at 9 µM | actives 0.078% (n = 340,000) | AID 504423;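 active = highest replicate inhibition at or above 60% at 9 µM, even if other replicates fall short; inactive = all replicates below 60% inhibition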;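 also: 0% = neutral control wells and 100% = 4 µM acridine orange control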
E coli Lon conf: E. coli Lon inhibition confirmation. inhibition, % at 7.94 µM. actives 31% (n = 1,400). shares compounds with eLon inh. purified E. coli Lon, fluorescence polarization; in the data active = inhibition above about 16%;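 also: 0% = enzyme with probe and DMSO and 100% = no enzyme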
* marks the source's active call; other numbers are inactive results; nt = no result given.

SMILES	RTF Ca sens act	RTF Ca sens inh	eLon inh	Keap1-Nrf2 PPI	C-LANA FP	E coli Lon conf
COCCn1c(=NC(=O)C2COc3ccccc3O2)sc2cc(S(N)(=O)=O)ccc21 (stereo unspecified)	-5	-4	-6	0	-2	nt
CC(c1cccnc1)N(CCN(C)C)C(=O)Nc1ccc(Cl)cc1 (stereo unspecified)	7	-2	15*	-5	2	-2
c1ccc(C2(Cn3ccc4ccccc43)OCCO2)cc1	2	2	25*	7	2	4
Cc1cc2cc(CNC(=O)c3cccs3)ccc2n1C	6	-21	27*	0	0	14
Cc1ccc(O)c(N=Cc2cc(Cc3ccccc3)cc([N+](=O)[O-])c2O)c1	-11	11	-11	0	-1	nt
CC(C)(C)c1ccccc1NC(=O)c1ccc(-n2cncn2)c([N+](=O)[O-])c1	-2	-3	0	-5	1	nt
CC(=O)c1ccc2c(c1)c(C#N)c1ccccc1[n+]2[O-]	23	-18	96*	-1	4	88*
O=C(/C=C/c1ccc(Cl)cc1)NC(=S)Nc1ccccc1C(=O)O	0	-8	17*	-3	-2	-7
COc1ccc2c(CC(=O)Nc3nc(C)cs3)coc2c1	-2	6	-1	0	1	nt
COc1ccc(NC(=O)C2(C)CCN2C)cc1OC (stereo unspecified)	nt	nt	0	nt	nt	nt
Cc1cc(-c2ccc(S(=O)(=O)N3CCN(c4ccccc4F)CC3)s2)on1	2	11	6	2	-1	nt
CC(C)c1c(C(=O)N/N=C/c2cccc(OCc3ccccc3)c2)nnn1-c1nonc1N	0	-3	3	-1	3	nt
Cc1c(C(=O)N2CCN(S(=O)(=O)c3ccccc3)CC2)oc2ccc(Br)cc12	7	-3	35*	-3	2	-31
COc1ccc(/C=C/C(=O)N2CCN(c3ccccn3)CC2)c(OC)c1OC	-4	1	62*	-2	0	-5
CN1CC=C2C(C#N)=C(N)C(C#N)(C#N)C(c3cccc(Cl)c3Cl)C2C1 (stereo unspecified)	13	-31	12	-1	12	nt
O=C(c1cccc(Br)c1)N1CCCc2ccccc21	-4	6	8	2	-1	nt
COC(=O)CCCn1cc(CN(C)C2CN(Cc3cn(CCCC(=O)OC)nn3)S(=O)(=O)C2)nn1 (stereo unspecified)	nt	nt	-7	nt	nt	nt
CCN(CC)C(=S)Nc1ccc(Cl)c(Cl)c1	9	-7	17*	-3	1	32*
CN1c2ccccc2N(C)C1(C)c1ccccc1	5	-16	38*	5	11	3
CC1=C(C(=O)c2ccccc2)C(c2cccc([N+](=O)[O-])c2)NC(=S)N1 (stereo unspecified)	-6	4	26*	-3	-1	1
CCCCCCC1CC(/C(C)=N\NC(N)=O)OC1=O (stereo unspecified)	-3	-3	-15	1	0	nt
COc1ccc(-c2nn(-c3ccccc3)cc2/C=C2/SC(=S)N(Cc3ccco3)C2=O)c(C)c1	-4	-4	-4	-5	0	nt
O=C(CN1CCN(Cc2ccc(F)cc2Cl)CC1)NCc1ccccc1	-11	-11	-2	3	-3	nt
O=C(Nc1nonc1NC(=O)c1cccs1)c1cccs1	2	5	12	-3	-2	nt
c1cc(-c2ccoc2)n2ccnc2c1	nt	nt	73*	nt	nt	13
SMILES	RTF Ca sens act	RTF Ca sens inh	eLon inh	Keap1-Nrf2 PPI	C-LANA FP	E coli Lon conf
C=CCn1c(Sc2nc(C)cs2)nc2c1c(=O)[nH]c(=O)n2C	-4	-5	22*	-2	0	3
CC(C)(C)NC(=O)NC(=O)CN1CCc2ccccc21	0	-4	-10	1	1	nt
O=C(c1ccccc1)[C@@H]1[C@@H]2C(=O)N(c3ccc(F)cc3)C(=O)[C@@H]2C2CCCN21 (stereo partly specified)	16	-23	23*	2	14	29*
CCOC(=O)CSc1nc2ccc(C)cc2cc1C#N	7	-15	-3	-2	-1	nt
CCN1CCCC1CNC1=NCCCCC1 (stereo unspecified)	-3	-12	0	-3	-1	nt
COc1ccc(/C=C/C(=O)OCC(=O)N2c3ccccc3CC2C)c(OC)c1 (stereo unspecified)	nt	nt	14*	nt	nt	-4
CC[C@@]1(O)C(=O)OCc2c1cc1n(c2=O)Cc2cc3c(N)cccc3nc2-1	-1	-10	0	-5	0	nt
CCOC(=O)[C@]12CCC=C1N(CCC1=CCCCC1)C(=O)[C@H](CC(=O)N1CCN(C(=O)c3ccco3)CC1)C2	nt	nt	0	nt	nt	nt
O=C(/C=C/c1ccc(OC(F)F)cc1)OCC(=O)N1CCc2ccccc21	-2	3	17*	1	1	2
COc1ccc(CC2(CO)CCN(Cc3cccc4nccnc34)CC2)cc1	2	-9	1	6	1	nt
Fc1ccc2nc(Nc3ccccc3)sc2c1	2	4	15*	3	-3	6
CC(=O)N1CCN(Cc2cc(=O)oc3ccccc23)CC1	nt	nt	-3	nt	nt	nt
O=C1NC(=S)CN1c1ccccc1	2	0	33*	-2	0	16
COc1ccc(S(=O)(=O)N2C3CCC2CC(NC(=O)NC2CCCCC2)C3)cc1 (stereo unspecified)	-2	-4	82*	1	0	0
O=C(Cc1c(Cl)cccc1Cl)Nc1ccc(S(=O)(=O)Nc2ncccn2)cc1	6	0	19*	0	0	-152
N#CC(C#N)=C1C=CC=CN1/C(=C\c1ccccc1)C(=O)c1cccs1	12	-17	25*	3	10	9
CC(NS(=O)(=O)c1ccccc1)C1CC2CCC1C2 (stereo unspecified)	3	2	23*	-2	0	-2
Cc1cccc(NC(=O)NCC(F)(F)F)n1	-1	-4	27*	-1	0	14
Cc1cc(C)n2nc(SCc3cc(=O)oc4ccc5ccccc5c34)nc2n1	4	-4	14*	-2	6	-12
Fc1ccccc1C(c1nnnn1Cc1ccc2c(c1)OCO2)N1CCN(Cc2ccco2)CC1 (stereo unspecified)	6	3	16*	1	1	-3
COc1ccc(N(CC(=O)Nc2ccc(S(=O)(=O)N3CCOCC3)cc2)S(C)(=O)=O)cc1OC	nt	nt	16*	nt	nt	6
c1cc(CNc2ccc3c(c2)OCO3)ccn1	6	-27	27*	8	17	34*
Oc1ccc(/C=N/NC(=S)Nc2cccnc2)c(O)c1O	3	-4	24*	-4	12	27*
CCCCC1=CC2=C(c3ccco3)C(=O)C(C)(OC(=O)c3ccc(OC)cc3)C(=O)C2=CN1Cc1ccc2c(c1)OCO2 (stereo unspecified)	14	-17	-7	-7	0	nt

Bioassay records (PubChem)
